Results: PubChem BioAssay (NCI)
About 83,000 compounds went through this panel and 20% of them were active in at least one assay; those are over-represented in the sample as a whole.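 In brief: 96-well plates, 48 h treatment, single concentration, percent growth endpoint.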 Unmarked numbers belong to inactive results. Calls of active or inactive are those of the source. Rule for the calls: active = growth percent below 10; inactive = the rest.

tested on: MDA-MB-468 breast; test: NCI-60 one-dose screen, 48 h (100 = growth as untreated, 0 = no growth, -100 = all killed); details: 10 µM unless noted

Structure (SMILES) | growth
CC(C)C(=O)Cc1cnccn1 | 119%
Cc1cc(=O)n2nc(-c3cn(C)c4ccc(Cl)cc34)sc2n1 | -42.5% (active)
O=[N+]([O-])c1cc2ncccc2c2ncccc12 | 89%
CC(C)(C)[Si](C)(C)O[C@H]1C(=O)C=CN2CC=C[C@@H]12 | 99.4% [100 µM]
COc1cc(Cl)ccc1C | 64.9%
O=C1C(Cl)C(c2ccccc2Cl)N1n1cnnc1 (stereo not given) | 106%
Nc1n[nH]c2cccc(C#Cc3cccc(NC(=O)c4cc(N5CCOCC5)cc(C(F)(F)F)c4)c3)c12 | 85.6%
CC(C)(C)Nc1nc2c(OCCc3ccccc3)cccn2c1-c1ccccc1Cl | -27.8% (active)
Cc1cccc(NC(=O)N/C(N)=N/c2nc(C)c(C)s2)c1 | 14%
N#Cc1c(-c2cccs2)cc(-c2cnccn2)nc1SCC(=O)NNC(=S)Nc1ccc(F)cc1 | 122%
Cn1ncc2cc3c(Nc4ccc(Cl)cc4)cccc3nc21 | 79%
Nc1ccc(Sc2ccc3c4c2cccc4c(=O)n2c4ccccc4nc32)cc1 | 43.5%
COc1ccccc1C(=O)NC(=S)Nc1ccc(-c2nc3ccccc3[nH]2)cc1 | 75.1%
Cc1ccc(/C=C/c2c(C(=O)/C=C/c3ccccc3)c(C)nc3ccccc23)cc1 | 38.1%
CCOC(=O)CNP(=O)(OC[C@@H](Cc1ccccc1)NC(=O)c1cc2ccccc2s1)Oc1ccccc1 (stereo not given in full) | -5% (active)
CCS(=O)(=O)c1ncnc2nc[nH]c12 | 105%
OCC1OC(OC2C(O)C(CO)OC2(CO)OC2OC(CO)C(O)C(O)C2O)C(O)C(O)C1O (stereo not given) | 112%
COc1cc(C=C2C(=O)NC(=S)NC2=O)cc(CN2CCCC2)c1O | 110%
ClCC(Cl)[C@@H]1CC2C=CC1C2 (stereo not given in full) | 96%
CC[C@H]1OC(=O)[C@H](C)[C@@H](O[C@H]2C[C@@](C)(OC)[C@@H](O)[C@H](C)O2)[C@H](C)[C@@H](O[C@@H]2O[C@H](C)C[C@H](N(C)C)[C@H]2O)[C@](C)(OC)C/C(C)=C2/O[C@@]1(C)C=C2C | -73.7% (active)

Structure (SMILES) | growth
O=S(=O)(NCc1ccccc1)c1ncnc2nc[nH]c12 | 108%
Cc1c(O)cc(-c2cnc(N/N=C\c3ccc(Cl)cc3)s2)c(O)c1C | 76%
COC(=O)c1ccc(NC(N)=NCCC(C)(C)c2ccc(C(F)(F)F)cc2)nc1 | -14.2% (active)
CCC1(C2CCCC2)NC(=O)NC1=O (stereo not given) | 101%
CC(=O)c1cnc(-c2ccccc2)nc1CBr | 49.6%
COc1c(N2CC3CCCNC3C2)c(F)cc2c(=O)c(C(=O)N/N=C/c3ccc(F)cc3)cn(C3CC3)c12 (stereo not given) | 84.4%
Fc1cc2c(cc1Cl)N(c1ncnc3ccc(-c4ccc5n[nH]nc5c4)cc13)CC2 | 40.2%
COc1ccc2[nH]cc(C(c3ccc(Cl)cc3)N3CCCC3)c2c1 (stereo not given) | 84%
COc1ccc2c(c1)oc1c(C)c3c(c(C)c12)C(=O)N(CCOS(C)(=O)=O)C3=O | 127%
COC(=O)CC/C(C)=N\Nc1ccc([N+](=O)[O-])cc1 | 71.1%
CCCCOc1ccc(NC(=O)n2nc(N=NN(C)C)c3ccc(Cl)cc32)cc1 | 97.9%
OCC1OC(n2cnc3c(NCc4ccco4)ncnc32)C(O)C1O (stereo not given) | -82.8% (active)
O=C(NOC(=O)c1ccccc1)c1ccccc1 | 105%
C=C(C)[C@H]1CC/C(C)=C/CC[C@]2(C)O[C@H]2CC/C(COC(=O)[C@@H](OC(C)=O)[C@H](NC(=O)c2ccccc2)c2ccccc2)=C\[C@@H]1O | 84.4%
COc1cc(CSc2nc3ccc(C)cc3c(=O)n2-c2ccccc2)cc(OC)c1OC | -8.37% (active)
CC1COc2c(N3CCN(C)CC3)c(F)cc3c(=O)c(C(=O)N/N=C/c4cc[nH]c4)cn1c23 (stereo not given) | -9.35% (active)
COc1cc(C(=O)c2cc(C(C)=O)c3ccc(C)cn23)cc(OC)c1OC | -2.89% (active)
N/C(=N\N=C\c1cc2ccccc2[nH]1)N/N=C/c1cc2ccccc2[nH]1 | 107%
N#C/C(=C\c1ccc[nH]1)c1cc2ccccc2[nH]1 | -3.15% (active)
Cc1cccc2c(=O)c3c(sc12)c(NCCCNCCO)nc1ccccc13 | 16.3%
